Consider nine compounds from PubChem BioAssay (NCATS).

The target in assay [1] is Mitogen-activated protein kinase 10 (Mus musculus) (UniProt Q61831). Put plainly: JNK3 AlphaScreen Assay (AID 530; active = well fitted curve in either direction with a large enough effect, not every such curve was filed as active;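 also: kinase came from lysate of stimulated human HepG2 cells; signal reports phosphorylation of biotinylated GST-cJun 1-79 at Ser73 with 10 µM ATP; % is scaled to controls: 0 for no effect and ±100 for the full control effect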). Put shortly:
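JNK3 came from HepG2 lysates pre-activated with IL-1beta and TNF-alpha and phosphorylated biotinylated GST-cJun (1-79) at 10 uM ATP, pH 7.6, room temperature. Compounds were titrated. AlphaScreen signal used anti-phospho-cJun (Ser73) antibody.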
A general note: Alpha assays give light when donor and acceptor beads are brought close together.

The target of assay [2] is 3',5'-cyclic-AMP phosphodiesterase 4B (Homo sapiens) (UniProt Q07343). Put plainly: qHTS Assay for Inhibitors of PDE-IV (AID 607; active = well fitted activation curve with a large enough effect in the main read-out, with a control signal flat, not every such curve was filed as active; also: % of control where 0% means no effect). Put shortly: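 Live HEK293 cells with a modified cyclic nucleotide-gated (CNG) channel report intracellular cAMP via membrane-potential dye fluorescence (ex 535/em 590 nm). Endogenous PDE-IV was targeted. Compounds were tested at up to 22.9 uM final; RO 20-1724 100 uM served as control.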
In general terms: Quantitative high-throughput screening tests each substance at several concentrations.

Assay [3] can be described thus: qHTS Assay for Lipid Storage Modulators (AID 1519; calls by dose curve; as to activity change, negative = inhibition: % is scaled to controls: 0 for no effect and ±100 for the full control effect). Particulars: Drosophila S3 cells, BODIPY lipid droplet/cell ratio, laser cytometry, cells loaded with oleic acid. The method in brief: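 Cells seeded at 5,000 per well were treated with compounds over a concentration series and loaded with oleic acid (400 uM, as added). Lipid droplet fluorescence (488 nm excitation, 500-530 nm channel) was read by laser-scanning cytometry and normalized to 20 uM Triacsin C.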

The target in assay [4] is Ubiquitin carboxyl-terminal hydrolase 1 (Homo sapiens) (UniProt O94782). Put plainly: Inhibitors of USP1/UAF1: Pilot qHTS (AID 504865).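 Also: rhodamine fluorescence freed from ubiquitin-rhodamine substrate followed over time; top concentration of the series differs between compounds; % is scaled to controls: 0 for no effect and ±100 for the full control effect; nearly all actives have a fitted effect of over 35% in size.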 The method in brief:
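1nM USP1/UAF1 + cpd, 15 min RT; start w/ Ub-Rho 150nM final; kinetic FL 480/540 nm, 6 reads q60 s. Buffer 50mM HEPES pH 7.8, 0.5mM EDTA, 1mM TCEP, 0.01% Tween-20, 0.1 mg/ml BSA.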

In assay [5] the target is Glucocorticoid receptor (Homo sapiens) (UniProt P04150). Put plainly: GR-EFC Redistribution (AID 451; calls by dose curve; also: potency is read from the fitted curve at half-maximal effect). Particulars: CHO-K1 GR-EFC translocation, beta-gal luminescence, 2 h. Put shortly: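 CHO-K1 cells stably expressing nuclear-localized β-gal enzyme acceptor and GR fused C-terminally to the enzyme donor fragment; ligand-driven nuclear translocation restores β-gal by complementation. Compounds titrated up to 46 uM final, 2 h at 37 °C; luminescence read.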

The target in assay [6] is ATP-dependent 6-phosphofructokinase (Trypanosoma brucei brucei) (UniProt O15648). Put plainly: qHTS Assay to Find Inhibitors of T. brucei phosphofructokinase: hit validation (AID 492961).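 Also: luminescence reports ADP formed as PFK phosphorylates fructose-6-phosphate with ATP; % is scaled to controls: 0 for no effect and ±100 for the full control effect.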 Put shortly: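 PFK 1.25 nM, F6P 0.5 mM, ATP 0.1 mM, MgCl2 5 mM, 0.1 M TEA pH 8.0, Tween20 0.01%, BSA 0.1%; 45 min RT. ADP-Glo two-step detection, luminescence. qHTS titration; curve fitting with curve-class categorization.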

Assay [7] addresses Luciferin 4-monooxygenase (Photinus pyralis) (UniProt P08659). Put plainly: Biochemical firefly luciferase enzyme assay for NPC (AID 624030).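 Also: purified P. pyralis luciferase at 10 nM with luciferin and ATP substrate; 0% = DMSO and -100% = full luciferase inhibition by PTC124 control; nearly all actives have a fitted effect of over 70% in size.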 Put shortly: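 Counter-screen for direct inhibition of the luciferase enzyme by approved-drug library compounds, run at 10 nM enzyme in 50 mM Tris acetate (final). Luminescence was read within 5 min of enzyme-buffer addition and normalized to PTC124 versus DMSO (0%).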

Assay [8] in a line: qHTS profiling for inhibitors of Plasmodium falciparum proliferation (AID 504749).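 Also: 0% = DMSO vehicle and full inhibition = artemisinin control; nearly all actives have a fitted effect of over 60% in size.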 As to conditions: P. falciparum in erythrocytes, SYBR Green DNA, 72 h, at 12.8 µM (top of the series). Put shortly:
(§1)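 P. falciparum-infected erythrocytes (0.3% parasitemia, 2.5% hematocrit final) were exposed to compounds for 72 h at 37 C in 5% CO2, then lysed with SYBR Green buffer overnight at room temperature; parasite DNA fluorescence was normalized to artemisinin and DMSO controls.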

A further assay has as its system AS120. The description is as above. As to conditions: P. falciparum in erythrocytes, SYBR Green DNA, 72 h; series mostly up to 12.8 µM. The method in brief: as §1
In a further assay the test system is C2A. The description is as above. As to conditions: P. falciparum in erythrocytes, SYBR Green DNA, 72 h; series mostly up to 12.8 µM. The method in brief: as §1
Another assay relates to CP191. The assay is described as above. As to conditions: P. falciparum in erythrocytes, SYBR Green DNA, 72 h; series mostly up to 12.8 µM. Put shortly: as §1
For the next assay, the system named is CP217. Described as above. As to conditions: P. falciparum in erythrocytes, SYBR Green DNA, 72 h; series mostly up to 12.8 µM. Put shortly:
as §1

For the next assay, the system named is CP305. Described as above. As to conditions: P. falciparum in erythrocytes, SYBR Green DNA, 72 h; series mostly up to 12.8 µM. The method in brief:
as §1

For another assay, the system named is CP329. The assay is described as above. Particulars: P. falciparum in erythrocytes, SYBR Green DNA, 72 h; series mostly up to 12.8 µM. The method in brief:
as §1

A further assay concerns ECU. Described as above. As to conditions: P. falciparum in erythrocytes, SYBR Green DNA, 72 h; series mostly up to 12.8 µM. The method in brief: as §1
In a further assay the test system is FAB9. The assay is described as above. As to conditions: P. falciparum in erythrocytes, SYBR Green DNA, 72 h; series mostly up to 12.8 µM. The method in brief:
as §1

The test system of a further assay is N140. The assay is described as above. As to conditions: P. falciparum in erythrocytes, SYBR Green DNA, 72 h; series mostly up to 12.8 µM. Put shortly: as §1
The next assay relates to PC15. Described as above. As to conditions: P. falciparum in erythrocytes, SYBR Green DNA, 72 h; series mostly up to 12.8 µM. Put shortly:
as §1

The next assay deals with PC49. The description is as above. Particulars: P. falciparum in erythrocytes, SYBR Green DNA, 72 h; series mostly up to 12.8 µM. The method in brief:
as §1

A further assay concerns TAB165. The assay is described as above. Particulars: P. falciparum in erythrocytes, SYBR Green DNA, 72 h; series mostly up to 12.8 µM. The method in brief: as §1
Where [9] appears, read: measured here: cell count channel max response.
The mark [10] stands for this setting: measured here: lipid channel max response.

Records with an inconclusive call do not appear. The source made the active and inactive calls. Unless noted, calls follow the shape of the dose curve; as a rule, active = well fitted curve in the direction sought with a large enough effect; inconclusive = small, poorly fitted or top-dose-only effect, or another doubt; inactive = no such curve, though single readings can be large; an effect the other way counts as inactive or inconclusive. Where only a bound is given, the exact number is not on record here.

Sequence of Glucocorticoid receptor (Homo sapiens) (P04150 whole entry, looked up, the tested form may be a part): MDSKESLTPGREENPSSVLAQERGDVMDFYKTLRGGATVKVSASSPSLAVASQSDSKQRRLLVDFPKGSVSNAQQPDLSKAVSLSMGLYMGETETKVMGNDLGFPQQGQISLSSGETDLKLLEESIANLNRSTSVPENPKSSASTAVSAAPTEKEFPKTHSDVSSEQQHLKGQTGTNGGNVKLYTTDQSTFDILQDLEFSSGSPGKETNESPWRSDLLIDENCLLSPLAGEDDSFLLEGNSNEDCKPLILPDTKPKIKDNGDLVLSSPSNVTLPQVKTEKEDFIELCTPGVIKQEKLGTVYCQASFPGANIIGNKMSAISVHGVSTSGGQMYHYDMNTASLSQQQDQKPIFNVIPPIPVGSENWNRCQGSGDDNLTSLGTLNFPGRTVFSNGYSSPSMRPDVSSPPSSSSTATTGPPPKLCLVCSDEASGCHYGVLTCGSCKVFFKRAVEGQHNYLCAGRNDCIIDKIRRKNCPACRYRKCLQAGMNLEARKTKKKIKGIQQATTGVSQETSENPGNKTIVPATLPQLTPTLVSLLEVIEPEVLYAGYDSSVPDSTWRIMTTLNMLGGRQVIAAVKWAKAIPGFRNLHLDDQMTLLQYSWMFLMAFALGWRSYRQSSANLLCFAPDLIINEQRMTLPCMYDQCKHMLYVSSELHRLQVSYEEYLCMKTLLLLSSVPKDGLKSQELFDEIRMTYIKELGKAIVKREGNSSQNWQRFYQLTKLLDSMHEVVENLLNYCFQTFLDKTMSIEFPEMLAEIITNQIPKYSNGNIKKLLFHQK
Sequence of 3',5'-cyclic-AMP phosphodiesterase 4B (Homo sapiens) (Q07343 whole entry, looked up): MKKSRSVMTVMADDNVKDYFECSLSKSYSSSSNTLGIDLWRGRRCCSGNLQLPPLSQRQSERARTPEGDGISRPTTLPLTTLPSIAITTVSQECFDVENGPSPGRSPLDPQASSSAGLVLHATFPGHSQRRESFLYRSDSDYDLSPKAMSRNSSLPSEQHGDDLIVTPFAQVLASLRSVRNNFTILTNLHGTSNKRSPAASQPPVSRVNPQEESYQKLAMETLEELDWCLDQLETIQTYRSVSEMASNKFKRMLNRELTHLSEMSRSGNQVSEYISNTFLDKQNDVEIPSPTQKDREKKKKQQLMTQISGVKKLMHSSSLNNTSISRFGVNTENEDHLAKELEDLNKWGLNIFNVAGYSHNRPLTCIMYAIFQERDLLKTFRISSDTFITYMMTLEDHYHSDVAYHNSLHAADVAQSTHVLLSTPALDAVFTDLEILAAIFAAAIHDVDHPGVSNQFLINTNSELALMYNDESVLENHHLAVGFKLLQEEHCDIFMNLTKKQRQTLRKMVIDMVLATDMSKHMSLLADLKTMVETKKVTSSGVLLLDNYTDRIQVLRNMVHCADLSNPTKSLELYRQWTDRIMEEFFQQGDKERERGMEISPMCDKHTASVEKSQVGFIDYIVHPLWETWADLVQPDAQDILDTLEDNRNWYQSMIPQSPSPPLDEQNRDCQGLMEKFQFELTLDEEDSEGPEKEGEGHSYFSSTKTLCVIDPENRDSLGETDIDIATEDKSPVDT
Sequence of Ubiquitin carboxyl-terminal hydrolase 1 (Homo sapiens) (O94782 whole entry, looked up): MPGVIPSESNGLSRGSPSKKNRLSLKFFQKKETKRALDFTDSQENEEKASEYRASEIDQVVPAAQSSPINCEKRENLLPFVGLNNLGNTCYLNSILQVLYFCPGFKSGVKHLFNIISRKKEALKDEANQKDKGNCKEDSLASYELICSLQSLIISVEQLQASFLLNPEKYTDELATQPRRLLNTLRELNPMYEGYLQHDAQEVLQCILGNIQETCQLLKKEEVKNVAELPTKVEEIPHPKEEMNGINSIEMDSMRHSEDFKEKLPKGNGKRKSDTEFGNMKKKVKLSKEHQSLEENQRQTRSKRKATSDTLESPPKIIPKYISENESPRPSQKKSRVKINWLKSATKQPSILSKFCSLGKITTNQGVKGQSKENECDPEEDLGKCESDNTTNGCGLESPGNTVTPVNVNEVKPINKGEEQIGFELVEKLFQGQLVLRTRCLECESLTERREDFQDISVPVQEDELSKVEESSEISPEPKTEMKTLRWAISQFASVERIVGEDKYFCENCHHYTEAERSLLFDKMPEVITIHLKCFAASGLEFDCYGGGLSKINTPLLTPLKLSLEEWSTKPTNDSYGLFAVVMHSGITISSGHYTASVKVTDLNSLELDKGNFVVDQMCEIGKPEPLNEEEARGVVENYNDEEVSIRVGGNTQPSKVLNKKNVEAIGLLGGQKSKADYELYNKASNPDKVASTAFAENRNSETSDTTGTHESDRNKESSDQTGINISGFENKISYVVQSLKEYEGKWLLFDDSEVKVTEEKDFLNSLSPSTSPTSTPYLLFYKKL
Sequence of ATP-dependent 6-phosphofructokinase (Trypanosoma brucei brucei) (O15648 whole entry, looked up): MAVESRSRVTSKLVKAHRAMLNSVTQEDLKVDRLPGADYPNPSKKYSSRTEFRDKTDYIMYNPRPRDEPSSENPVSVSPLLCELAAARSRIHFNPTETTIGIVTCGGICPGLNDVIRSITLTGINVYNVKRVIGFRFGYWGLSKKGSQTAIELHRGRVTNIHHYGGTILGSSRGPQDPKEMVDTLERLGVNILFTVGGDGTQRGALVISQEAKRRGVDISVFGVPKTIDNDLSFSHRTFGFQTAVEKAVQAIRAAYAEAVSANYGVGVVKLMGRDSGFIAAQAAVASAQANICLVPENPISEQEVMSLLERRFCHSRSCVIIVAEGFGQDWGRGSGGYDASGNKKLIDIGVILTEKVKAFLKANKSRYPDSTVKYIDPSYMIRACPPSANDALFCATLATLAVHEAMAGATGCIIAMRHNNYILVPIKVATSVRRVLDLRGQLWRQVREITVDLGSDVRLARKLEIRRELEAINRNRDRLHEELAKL
Sequence of Luciferin 4-monooxygenase (Photinus pyralis) (P08659 whole entry, looked up): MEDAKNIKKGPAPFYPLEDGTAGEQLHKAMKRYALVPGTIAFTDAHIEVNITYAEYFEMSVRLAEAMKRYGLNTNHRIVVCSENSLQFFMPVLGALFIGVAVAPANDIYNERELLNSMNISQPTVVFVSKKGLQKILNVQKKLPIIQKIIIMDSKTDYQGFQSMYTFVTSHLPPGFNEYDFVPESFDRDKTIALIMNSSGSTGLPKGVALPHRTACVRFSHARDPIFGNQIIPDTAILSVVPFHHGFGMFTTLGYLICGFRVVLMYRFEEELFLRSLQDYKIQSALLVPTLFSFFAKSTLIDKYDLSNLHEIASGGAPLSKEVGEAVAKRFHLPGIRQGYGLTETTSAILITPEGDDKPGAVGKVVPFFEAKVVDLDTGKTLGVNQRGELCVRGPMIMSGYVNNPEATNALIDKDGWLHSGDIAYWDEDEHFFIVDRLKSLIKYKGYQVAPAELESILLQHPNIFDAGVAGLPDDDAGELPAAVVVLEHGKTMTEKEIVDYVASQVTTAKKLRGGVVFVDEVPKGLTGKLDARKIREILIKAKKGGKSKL

Turning to `C=N[C@H](C(=O)N[C@@H]1C(=O)N2[C@@H]1SC(C)(C)[C@@H]2C(=O)O)c1ccccc1`, the Potency entry in assay [1] and in assay [4] was “inactive” each time. For the same compound, in assay [2], the compound was classed as inactive. Besides, in assay [3] (at 25.7 µM (top of the series)), the activity change, negative = inhibition was -2.09% (inactive). The max response in assay [3] (setting [9]) is -2.49%; in [3] (setting [10]), -4.08%.

For `O=C1C=CC(=O)c2c1ccc1c2ccc2ccccc21`, the Potency in assay [5] is > 20.6 µM (inactive). Besides, the Potency result in assay [1] was “inactive”. For the same compound, the call in [2] was inactive. Moreover, the activity change, negative = inhibition in [3] (at 25.7 µM (top of the series)) is -0.997% (inactive). The max response in assay [3] (setting [9]) was -0.715%; in assay [3] (setting [10]) it was -3.16%.

On to `Clc1cnccn1`, for which the Potency in [5] was > 20.6 µM (inactive). The Potency result in assay [1] and in [4] was “inactive” each time. The activity change, negative = inhibition in [3] (at 25.7 µM (top of the series)) was 2.5% (inactive). Further, the values for the max response in assay [3] (setting [9]) and in assay [3] (setting [10]) were 8.49% and 10.5%, respectively.

As to `C1CCC(C(C[C@@H]2CCCCN2)C2CCCCC2)CC1`, in [5], the Potency is > 20.6 µM (inactive). Moreover, the Potency result in [1] and in [4] was “inactive” each time. In addition, the activity change, negative = inhibition in assay [3] (at 25.7 µM (top of the series)) was -4.85% (inactive). Besides, the max response is -11.9% in [3] (setting [9]) and -15.6% in assay [3] (setting [10]).

With `Nc1ncnc2c1ncn2[C@@H]1O[C@H](COP(=O)(O)O)[C@@H](O)[C@@H]1O`, in [5], the Potency was > 20.6 µM (inactive). For the same compound, the Potency entry in assay [1] and in assay [4] was “inactive” in each case. Moreover, in [3] (at 25.7 µM (top of the series)), the activity change, negative = inhibition is -0.35% (inactive). The figures for the max response in [3] (setting [9]) and in assay [3] (setting [10]) were -10.2% and -10.8%, respectively.

Turning to `CCN(CC)CCOC(=O)[C@@H](c1ccccc1)C1CCCCC1`, in assay [5], the Potency is > 20.6 µM (inactive). In addition, the Potency result in assay [1] and in assay [4] was “inactive” each time. In addition, the activity change, negative = inhibition in [3] (at 25.7 µM (top of the series)) is -5.77% (inactive). The figures for the max response in assay [3] (setting [9]) and in assay [3] (setting [10]) were -11.7% and -16.6%, respectively.

Consider `C[C@H](CCC(=O)NCC(=O)O)[C@H]1CC[C@H]2[C@H]3[C@@H](C[C@@H](O)[C@]12C)[C@]1(C)CC[C@H](O)C[C@@H]1C[C@@H]3O`, for which, in assay [5], the Potency was > 20.6 µM (inactive). Moreover, the Potency result in assay [1] and in assay [4] was “inactive” each time. Also, the result in assay [2] was inactive. In assay [3] (at 25.7 µM (top of the series)), the activity change, negative = inhibition was 0.864% (inactive). The figures for the max response in assay [3] (setting [9]) and in assay [3] (setting [10]) were -1.04% and -0.773%, respectively.

As to `C[C@@H]1Cc2ccccc2N1NC(=O)c1ccc(Cl)c(S(N)=O)c1` (some centres not stated), the Potency result (in assay [1]; in [4]; in assay [7]; with AS120; with C2A; in the assay with CP191) was “inactive” in each case. In addition, the Potency result with CP217, with CP305, in the assay on CP329, in the assay on ECU, with FAB9 and in the assay with N140 was “inactive” in each case. The Potency result in the assay with PC15, with PC49 and in the assay on TAB165 was “inactive” in each case. Besides, the outcome in [2] and in assay [6] was inactive. The activity change, negative = inhibition in assay [3] (at 25.7 µM (top of the series)) is -0.666% (inactive). Further, the max response in [3] (setting [9]) was 8.03%; in assay [3] (setting [10]), 7.13%. The activity, negative = inhibition in assay [8] (parasite line A) is 15.9% (inactive); in [8] (parasite line B), 17.7% (inactive).

On to `N#Cc1cccc(-c2cncnc2-n2ccnc2)c1`, for which the Potency in assay [5] is > 46 µM (inactive). Further, the Potency result in assay [1] and in assay [4] was “inactive” in each case. In addition, in [2], the compound was classed as inactive. Further, the activity change, negative = inhibition in assay [3] (at 57.5 µM (top of the series)) was 8.24% (inactive). The max response in assay [3] (setting [9]) came to 16.1%; in assay [3] (setting [10]), 24.6%.
